Laboratory results reported in PubChem BioAssay AID1159580 (chemical genetic matrix, 2015).
Where “and” joins values, the source holds several entries; their conditions need not be identical. Identical values can stand only once. Hit rate of the full screen: of about 5,500 compounds, about 2,000 (36%) were called active. About 18% were inconclusive and are not listed. Cut-off read from the data, not from the text of the source: active = normalized growth mostly below about 0.91 (no sharp cut-off); inconclusive = no clear call, values can overlap the other calls; inactive = mostly above about 0.92. The list shows a part of the results.

Test: chemical genetic growth profiling, strain panel (AID 1159580);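 note: tested at 20 µM; growth read once vehicle control cultures reached saturation at 30 °C; 1 = growth at the plate median or of vehicle wells; lower values mean less growth of the strain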
Conditions: growth OD
[1] = S. cerevisiae deletion strains, locus YDL101C, strain DUN1, stronger effect = lower value
[2] = S. cerevisiae deletion strains, locus YHR030C, strain SLT2, stronger effect = lower value
[3] = S. cerevisiae deletion strains, locus YHR079C, strain IRE1, stronger effect = lower value
[4] = S. cerevisiae deletion strains, locus YJL095W, strain BCK1, stronger effect = lower value
[5] = S. cerevisiae deletion strains, locus YJR066W, strain TOR1, stronger effect = lower value
[6] = S. cerevisiae deletion strains, locus YLR113W, strain HOG1, stronger effect = lower value
[7] = S. cerevisiae deletion strains, locus YNL183C, strain NPR1, stronger effect = lower value
[8] = S. cerevisiae deletion strains, locus YOR061W, strain CKA2, stronger effect = lower value
[9] = S. cerevisiae deletion strains, locus YOR231W, strain MKK1, stronger effect = lower value
[10] = S. cerevisiae deletion strains, locus YPL256C, strain CLN2, stronger effect = lower value

Measured: normalized growth

CC(=O)Nc1ccc(OCC(O)CNC(C)C)cc1 (centres undefined)
inactive: S. cerevisiae deletion strains, locus YBR021W, strain FUR4, stronger effect = lower value 1.01 | S. cerevisiae deletion strains, locus YBR229C, strain ROT2, stronger effect = lower value 1 | S. cerevisiae deletion strains, locus YCL029C, strain bik1, stronger effect = lower value 0.995 | S. cerevisiae deletion strains, locus YDL035C, strain GPR1, stronger effect = lower value 1.01 | S. cerevisiae deletion strains, locus YDL074C, strain BRE1, stronger effect = lower value 1.02 | [1] 1.01 | S. cerevisiae deletion strains, locus YDL185W, strain tfp1, stronger effect = lower value 1.01 | S. cerevisiae deletion strains, locus YDL192W, strain arf1, stronger effect = lower value 1 | S. cerevisiae deletion strains, locus YDR101C, strain arx1, stronger effect = lower value 1.02 | S. cerevisiae deletion strains, locus YDR150W, strain NUM1, stronger effect = lower value 1.01 | S. cerevisiae deletion strains, locus YDR162C, strain NBP2, stronger effect = lower value 1.01 | S. cerevisiae deletion strains, locus YDR318W, strain mcm21, stronger effect = lower value 1 | S. cerevisiae deletion strains, locus YDR388W, stronger effect = lower value 1 | S. cerevisiae deletion strains, locus YDR502C, strain sam2, stronger effect = lower value 0.99 | S. cerevisiae deletion strains, locus YEL061C, strain CIN8, stronger effect = lower value 1.01 | S. cerevisiae deletion strains, locus YER110C, stronger effect = lower value 1 | S. cerevisiae deletion strains, locus YER155C, strain BEM2, stronger effect = lower value 1.01 | S. cerevisiae deletion strains, locus YER167W, strain BCK2, stronger effect = lower value 1.01 | S. cerevisiae deletion strains, locus YGL078C, strain dbp3, stronger effect = lower value 0.999 | S. cerevisiae deletion strains, locus YGL086W, strain mad1, stronger effect = lower value 1 | S. cerevisiae deletion strains, locus YGL248W, strain PDE1, stronger effect = lower value 1 | S. cerevisiae deletion strains, locus YGR078C, strain PAC10, stronger effect = lower value 1.01 | S. cerevisiae deletion strains, locus YGR135W, strain pre9, stronger effect = lower value 0.996 | S. cerevisiae deletion strains, locus YGR229C, strain SMI1, stronger effect = lower value 1 | S. cerevisiae deletion strains, locus YGR252W, strain gcn5, stronger effect = lower value 0.975 | [2] 1.01 and 0.983 | S. cerevisiae deletion strains, locus YHR079C, strain IRE1 (second series), stronger effect = lower value 0.999 | [3] 0.978 | S. cerevisiae deletion strains, locus YHR094C, strain hxt1, stronger effect = lower value 0.999 | S. cerevisiae deletion strains, locus YHR129C, strain ARP1, stronger effect = lower value 1.01 | S. cerevisiae deletion strains, locus YHR200W, strain rpn10, stronger effect = lower value 1.01 | S. cerevisiae deletion strains, locus YIL066C, strain RNR3, stronger effect = lower value 1.01 | S. cerevisiae deletion strains, locus YIL073C, strain SPO22, stronger effect = lower value 1.03 | S. cerevisiae deletion strains, locus YIL125W, strain kgd1, stronger effect = lower value 1 | S. cerevisiae deletion strains, locus YIR030C, strain dcg1, stronger effect = lower value 0.995 | [4] 1.02 and 0.982 | S. cerevisiae deletion strains, locus YJL134W, strain LCB3, stronger effect = lower value 1.01 | S. cerevisiae deletion strains, locus YJL168C, strain set2, stronger effect = lower value 1 | S. cerevisiae deletion strains, locus YJL187C, strain SWE1 (second series), stronger effect = lower value 1.02 | S. cerevisiae deletion strains, locus YJR043C, strain POL32, stronger effect = lower value 1.01 | [5] 0.965 | S. cerevisiae deletion strains, locus YKL009W, strain mrt4, stronger effect = lower value 0.991 | S. cerevisiae deletion strains, locus YKL068W, stronger effect = lower value 1 | S. cerevisiae deletion strains, locus YKL085W, strain MDH1 (second series), stronger effect = lower value 1.01 | S. cerevisiae deletion strains, locus YKL085W, strain MDH1, stronger effect = lower value 1.01 | S. cerevisiae deletion strains, locus YKR001C, strain vps1, stronger effect = lower value 1 | S. cerevisiae deletion strains, locus YLR039C, strain RIC1, stronger effect = lower value 1.05 | S. cerevisiae deletion strains, locus YLR058C, strain SHM2, stronger effect = lower value 1.01 | S. cerevisiae deletion strains, locus YLR102C, strain apc9, stronger effect = lower value 0.996 | [6] 1.01 | S. cerevisiae deletion strains, locus YLR262C, strain YPT6, stronger effect = lower value 1.03 | S. cerevisiae deletion strains, locus YLR268W, strain sec22, stronger effect = lower value 0.998 | S. cerevisiae deletion strains, locus YLR330W, strain CHS5, stronger effect = lower value 1.01 | S. cerevisiae deletion strains, locus YLR342W, strain FKS1 (second series), stronger effect = lower value 1.02 | S. cerevisiae deletion strains, locus YLR371W, strain rom2, stronger effect = lower value 1.01 | S. cerevisiae deletion strains, locus YLR418C, strain cdc73, stronger effect = lower value 0.981 | S. cerevisiae deletion strains, locus YML016C, strain PPZ1, stronger effect = lower value 1.01 | S. cerevisiae deletion strains, locus YML032C, strain rad52, stronger effect = lower value 1.02 | S. cerevisiae deletion strains, locus YML124C, strain tub3, stronger effect = lower value 0.998 | S. cerevisiae deletion strains, locus YMR078C, strain ctf18, stronger effect = lower value 1 | S. cerevisiae deletion strains, locus YMR223W, strain ubp8, stronger effect = lower value 0.985 | S. cerevisiae deletion strains, locus YMR307W, strain GAS1, stronger effect = lower value 0.965 | S. cerevisiae deletion strains, locus YNL067W, strain RPL9B, stronger effect = lower value 1.02 | S. cerevisiae deletion strains, locus YNL128W, strain TEP1, stronger effect = lower value 1.02 | S. cerevisiae deletion strains, locus YNL153C, strain GIM3, stronger effect = lower value 1.02 | [7] 0.938 | S. cerevisiae deletion strains, locus YNL233W, strain BNI4, stronger effect = lower value 1 | S. cerevisiae deletion strains, locus YNL250W, strain rad50, stronger effect = lower value 0.996 | S. cerevisiae deletion strains, locus YNL271C, strain bni1, stronger effect = lower value 0.992 | S. cerevisiae deletion strains, locus YNL298W, strain CLA4, stronger effect = lower value 1 | S. cerevisiae deletion strains, locus YNL307C, strain MCK1, stronger effect = lower value 1 | S. cerevisiae deletion strains, locus YNR052C, strain pop2, stronger effect = lower value 1.01 | S. cerevisiae deletion strains, locus YOL012C, strain htz1 0.693 | S. cerevisiae deletion strains, locus YOL147C, strain pex11, stronger effect = lower value 0.999 | [8] 1.01 | S. cerevisiae deletion strains, locus YOR069W, strain VPS5, stronger effect = lower value 1.01 | S. cerevisiae deletion strains, locus YOR136W, strain idh2, stronger effect = lower value 0.999 | S. cerevisiae deletion strains, locus YOR144C, strain elg1, stronger effect = lower value 0.998 | S. cerevisiae deletion strains, locus YOR184W, strain ser1, stronger effect = lower value 1.01 | [9] 0.965 | S. cerevisiae deletion strains, locus YOR316C, strain cot1, stronger effect = lower value 0.997 | S. cerevisiae deletion strains, locus YPL241C, strain CIN2, stronger effect = lower value 1.01 | [10] 0.973 | S. cerevisiae deletion strains, locus YPR119W, strain clb2, stronger effect = lower value 1 | S. cerevisiae deletion strains, locus YPR141C, strain kar3, stronger effect = lower value 0.985 | S. cerevisiae deletion strains, locus YPR163C, strain tif3, stronger effect = lower value 1.01 | S. cerevisiae deletion strains, locus YPR167C, strain met16, stronger effect = lower value 1 | S. cerevisiae deletion strains, strain wtn01, stronger effect = lower value 0.979 | S. cerevisiae strains, strain wild type, stronger effect = lower value 1.01

CC(C)Cc1ccc(C(C)C(=O)Nc2nn(C)c3ccccc23)cc1 (centres undefined)
active: [6] 0.855
inactive: S. cerevisiae deletion strains, locus YAR019C, strain CDC15, stronger effect = lower value 0.993 | S. cerevisiae deletion strains, locus YBL105C, strain PKC1, stronger effect = lower value 0.986 | S. cerevisiae deletion strains, locus YBR135W, strain CKS1, stronger effect = lower value 0.974 | S. cerevisiae deletion strains, locus YBR136W, strain MEC1, stronger effect = lower value 0.99 | S. cerevisiae deletion strains, locus YBR160W, strain CDC28, stronger effect = lower value 0.984 | S. cerevisiae deletion strains, locus YDL017W, strain CDC7, stronger effect = lower value 0.967 | S. cerevisiae deletion strains, locus YDL028C, strain MPS1, stronger effect = lower value 0.997 | [1] 0.993 | S. cerevisiae deletion strains, locus YDL108W, strain KIN28, stronger effect = lower value 0.992 | S. cerevisiae deletion strains, locus YDL132W, strain cdc53, stronger effect = lower value 0.998 | S. cerevisiae deletion strains, locus YDL214C, strain PRR2, stronger effect = lower value 0.931 | S. cerevisiae deletion strains, locus YDR054C, strain cdc34, stronger effect = lower value 0.968 | S. cerevisiae deletion strains, locus YDR226W, strain ADK1, stronger effect = lower value 0.991 | S. cerevisiae deletion strains, locus YDR477W, strain SNF1, stronger effect = lower value 0.932 | S. cerevisiae deletion strains, locus YER123W, strain YCK3, stronger effect = lower value 0.922 | S. cerevisiae deletion strains, locus YER133W, strain GLC7, stronger effect = lower value 0.945 | S. cerevisiae deletion strains, locus YFL009W, strain cdc4, stronger effect = lower value 0.985 | S. cerevisiae deletion strains, locus YFL029C, strain CAK1, stronger effect = lower value 0.994 | S. cerevisiae deletion strains, locus YFR003C, strain YPI1, stronger effect = lower value 0.993 | S. cerevisiae deletion strains, locus YFR019W, strain FAB1, stronger effect = lower value 0.962 | S. cerevisiae deletion strains, locus YFR028C, strain CDC14, stronger effect = lower value 0.988 | S. cerevisiae deletion strains, locus YGR040W, strain KSS1, stronger effect = lower value 0.915 | S. cerevisiae deletion strains, locus YGR052W, strain FMP48, stronger effect = lower value 0.983 | S. cerevisiae deletion strains, locus YGR092W, strain DBF2, stronger effect = lower value 0.931 | [2] 0.944 | [3] 0.945 | S. cerevisiae deletion strains, locus YHR082C, strain KSP1, stronger effect = lower value 0.94 | S. cerevisiae deletion strains, locus YHR205W, strain SCH9, stronger effect = lower value 0.909 | S. cerevisiae deletion strains, locus YIL147C, strain SLN1, stronger effect = lower value 0.989 | [4] 0.965 | S. cerevisiae deletion strains, locus YJL128C, strain PBS2, stronger effect = lower value 0.948 | S. cerevisiae deletion strains, locus YJL157C, strain FAR1, stronger effect = lower value 0.942 | S. cerevisiae deletion strains, locus YJR016C, strain ILV3, stronger effect = lower value 0.99 | S. cerevisiae deletion strains, locus YJR066W, strain TOR1 (second series), stronger effect = lower value 0.902 | [5] 0.982 | S. cerevisiae deletion strains, locus YKL048C, strain ELM1, stronger effect = lower value 0.965 | S. cerevisiae deletion strains, locus YKL067W, strain YNK1, stronger effect = lower value 0.939 | S. cerevisiae deletion strains, locus YKL101W, strain HSL1, stronger effect = lower value 0.933 | S. cerevisiae deletion strains, locus YKL193C, strain SDS22, stronger effect = lower value 0.975 | S. cerevisiae deletion strains, locus YKL203C, strain TOR2, stronger effect = lower value 0.981 | S. cerevisiae deletion strains, locus YLR133W, strain CKI1, stronger effect = lower value 0.93 | S. cerevisiae deletion strains, locus YLR403W, strain SFP1, stronger effect = lower value 0.772 | S. cerevisiae deletion strains, locus YML070W, strain DAK1, stronger effect = lower value 0.918 | S. cerevisiae deletion strains, locus YMR001C, strain CDC5, stronger effect = lower value 0.973 | S. cerevisiae deletion strains, locus YMR205C, strain PFK2 (second series), stronger effect = lower value 0.928 | S. cerevisiae deletion strains, locus YMR277W, strain FCP1, stronger effect = lower value 0.975 | S. cerevisiae deletion strains, locus YNL006W, strain LST8, stronger effect = lower value 0.993 | S. cerevisiae deletion strains, locus YNL020C, strain ARK1, stronger effect = lower value 0.935 | S. cerevisiae deletion strains, locus YNL161W, strain CBK1, stronger effect = lower value 0.991 | [7] 0.927 | S. cerevisiae deletion strains, locus YNL207W, strain RIO2, stronger effect = lower value 0.976 | S. cerevisiae deletion strains, locus YNL222W, strain SSU72, stronger effect = lower value 0.99 | S. cerevisiae deletion strains, locus YNL307C, strain MCK1 (second series), stronger effect = lower value 0.944 | S. cerevisiae deletion strains, locus YOL078W, strain AVO1, stronger effect = lower value 0.987 | S. cerevisiae deletion strains, locus YOL136C, strain PFK27, stronger effect = lower value 0.916 | [8] 0.938 | S. cerevisiae deletion strains, locus YOR119C, strain RIO1, stronger effect = lower value 0.988 | [9] 0.896 | S. cerevisiae deletion strains, locus YOR329C, strain SCD5, stronger effect = lower value 0.99 | S. cerevisiae deletion strains, locus YPL031C, strain PHO85, stronger effect = lower value 0.941 | S. cerevisiae deletion strains, locus YPL153C, strain RAD53, stronger effect = lower value 0.934 | S. cerevisiae deletion strains, locus YPL204W, strain HRR25, stronger effect = lower value 0.906 | S. cerevisiae deletion strains, locus YPL209C, strain IPL1, stronger effect = lower value 0.982 | [10] 0.88 | S. cerevisiae deletion strains, locus YPR025C, strain CCL1, stronger effect = lower value 0.986 | S. cerevisiae deletion strains, locus YPR106W, strain ISR1, stronger effect = lower value 0.979 | S. cerevisiae deletion strains, locus YPR111W, strain DBF20, stronger effect = lower value 0.955 | S. cerevisiae deletion strains, strain NNK1, stronger effect = lower value 0.98 | S. cerevisiae deletion strains, strain TSCII, stronger effect = lower value 0.992
